Values without a mark were called inactive. For some assays here: Measured potencies and affinities stand elsewhere. Active and inactive are the calls of the source. No rule for the calls is given here.
Legend:
[1] = Ebola virus entry assay, green fluorescence channel
[2] = Ebola virus entry assay, blue channel fluorescence
[3] = Ebola virus entry assay, ratio channel
[4] = Ebola virus entry assay, green channel fluorescence
[5] = Ebola virus entry assay, reporter ratio channel; Channel type: primary
For efficacy in this document: 0% is about no effect.

| SMILES | efficacy [1] [%] | outcome [2] | outcome [3] | outcome [4] | outcome [5] | AC50 [2] | AC50 [3] | AC50 [5] |
| --- | --- | --- | --- | --- | --- | --- | --- | --- |
| Cc1c(N)cccc1C(F)(F)F | 32.5 | inactive | inactive | inactive | inactive |  |  |  |
| O=C(Nc1ccc(Cl)cc1)Nc1ccc(Cl)c(Cl)c1 | -28.2 |  |  | inactive |  | 15.8 µM (active) | 12.6 µM (active) | 12.6 µM (active) |
| CO[C@]1(NC(=O)CSC(F)F)C(=O)N2C(C(=O)O)=C(CSc3nnnn3CCO)CO[C@H]21 | -28.6 | inactive | inactive | inactive | inactive |  |  |  |
| COC(=O)[C@H]1[C@H]2C[C@@H]3c4[nH]c5cc(OC)ccc5c4CCN3C[C@H]2C[C@@H](OC(=O)/C=C/c2ccc(O)c(OC)c2)[C@@H]1OC | -80.1 |  |  | inactive |  | 3.55 µM (active) | 3.16 µM (active) | 3.16 µM (active) |
| CC[C@H](NC(C)C)[C@H](O)c1ccc(O)c2[nH]c(=O)ccc12 | -13.2 | inactive | inactive | inactive | inactive |  |  |  |
| CC(C)(C)C(=O)OCOC(=O)[C@@H]1N2C(=O)[C@@H](NC(=O)[C@H](N)c3ccccc3)[C@H]2SC1(C)C | 35 |  |  | inactive |  | 12.6 µM (active) | 20 µM (active) | 20 µM (active) |
| CCC1Nc2cc(Cl)c(S(N)(=O)=O)cc2S(=O)(=O)N1 (stereo not given) | -28.2 | inactive | inactive | inactive | inactive |  |  |  |
| Cc1ccc(CCn2c3c(c4cc(Cl)ccc42)CN(C)CC3)cn1 | 26.4 |  |  | inactive |  | 14.1 µM (active) | 17.8 µM (active) | 17.8 µM (active) |
| C=C[C@@]1(C)CC(=O)[C@]2(O)[C@@]3(C)[C@@H](O)CCC(C)(C)[C@@H]3[C@H](O)[C@H](OC(C)=O)[C@@]2(C)O1 | 10.9 |  | inactive | inactive | inactive | 10 µM (active) |  |  |
| COC(=O)C1=C(C)NC(C)=C(C(=O)O[C@@H]2CCCN(Cc3ccccc3)C2)[C@@H]1c1cccc([N+](=O)[O-])c1 | 39.4 |  | inactive | inactive |  | 39.8 µM (active) |  | 35.5 µM (active) |
| COc1ccc(CN2CCN(C(c3ccc(F)cc3)c3ccc(F)cc3)CC2)c(OC)c1OC | 25.5 |  |  | inactive |  | 7.08 µM (active) | 10 µM (active) | 10 µM (active) |
| CN(C)CCN(Cc1ccccc1)c1ccccn1 | 35.7 |  |  | inactive |  | 22.4 µM (active) | 20 µM (active) | 20 µM (active) |
| CCN1CCN(c2cc(-c3ccc(F)cc3)c3c(n2)CCCCCC3)CC1 | 32.1 |  |  | inactive |  | 1.41 µM (active) | 1.78 µM (active) | 1.78 µM (active) |
| CCCCc1cc2ccccc2c(OCCN(C)C)n1 | -77.9 |  |  | inactive |  | 8.91 µM (active) | 7.08 µM (active) | 7.08 µM (active) |
| CCCOc1ccc2nc(NC(=O)OC)[nH]c2c1 | -28.5 |  |  | inactive |  | 0.501 µM (active) | 0.562 µM (active) | 0.562 µM (active) |
| NC(N)=N/N=C/c1c(Cl)cccc1Cl | -12.6 |  |  | inactive |  | 28.2 µM (active) | 28.2 µM (active) | 28.2 µM (active) |
| Cc1cc2nc3ccc(=[N+](C)C)cc-3sc2cc1N | -32.6 |  | inactive | inactive | inactive | 39.8 µM (active) |  |  |
| NC(N)=NN=C(/C=C/c1ccc([N+](=O)[O-])o1)/C=C/c1ccc([N+](=O)[O-])o1 | -41.4 |  |  | inactive |  | 3.16 µM (active) | 3.16 µM (active) | 3.16 µM (active) |
| Cn1cnc2c1c(=O)[nH]c(=O)n2C | -13.7 | inactive | inactive | inactive | inactive |  |  |  |
| Oc1c(Cl)cc(Cl)cc1Sc1cc(Cl)cc(Cl)c1O | -26.7 |  |  | inactive |  | 11.2 µM (active) | 22.4 µM (active) | 22.4 µM (active) |
| CCCCCCCCCCCCCCCCC(C(=O)O)C(O)(CC(=O)O)C(=O)O (stereo not given) | -32 | inactive | inactive | inactive | inactive |  |  |  |
| O=c1[nH]sc2cc(Cl)ccc12 | -42.1 |  | inactive | inactive |  | 39.8 µM (active) |  | 39.8 µM (active) |
| CC(C)NCC(O)c1ccc2ccccc2c1 (stereo not given) | 20.8 |  |  | inactive |  | 31.6 µM (active) | 25.1 µM (active) | 25.1 µM (active) |
| Clc1ccc(C(Cn2ccnc2)OCc2ccsc2Cl)c(Cl)c1 (stereo not given) | 49.7 |  |  | inactive |  | 10 µM (active) | 8.91 µM (active) | 8.91 µM (active) |
| C=CC[N+]1([C@H]2C[C@H]3[C@@H]4CC[C@H]5C[C@H](OC(C)=O)[C@@H](N6CCCCC6)C[C@]5(C)[C@H]4CC[C@]3(C)[C@H]2OC(=O)CC)CCCCC1 | 47.7 |  | inactive | inactive |  | 14.1 µM (active) |  | 28.2 µM (active) |
| CCCOc1ccccc1-c1nc2n[nH]nc2c(=O)[nH]1 | 11 | inactive | inactive | inactive | inactive |  |  |  |

| SMILES | efficacy [1] [%] | outcome [2] | outcome [3] | outcome [4] | outcome [5] | AC50 [2] | AC50 [3] | AC50 [5] |
| --- | --- | --- | --- | --- | --- | --- | --- | --- |
| Cc1cc(CC(=O)O)n(C)c1C(=O)c1ccc(Cl)cc1 | 24 | inactive | inactive | inactive | inactive |  |  |  |
| CCCOc1ccc(C(=O)OCCN(CC)CC)cc1N | 35 |  |  | inactive |  | 39.8 µM (active) | 22.4 µM (active) | 22.4 µM (active) |
| CCc1cc(Cl)c(OC)c(C(=O)NC[C@@H]2CCCN2CC)c1O | 38.6 |  |  | inactive |  | 31.6 µM (active) | 20 µM (active) | 20 µM (active) |
| CC[C@H]1CN2CCc3cc(OC)c(OC)cc3[C@@H]2C[C@@H]1C[C@H]1NCCc2cc(OC)c(OC)cc21 | 58.8 |  |  | inactive |  | 17.8 µM (active) | 17.8 µM (active) | 17.8 µM (active) |
| O=C(Nc1ccc([N+](=O)[O-])cc1Cl)c1cc(Cl)ccc1O | 35.2 |  |  | inactive |  | 0.891 µM (active) | 1 µM (active) | 1 µM (active) |
| CCC1(c2cnc[nH]2)Cc2ccccc2C1 | -11.3 |  | inactive | inactive |  | 25.1 µM (active) |  | 31.6 µM (active) |
| Oc1c(Cl)cc(Cl)c(Cl)c1Cc1c(O)c(Cl)cc(Cl)c1Cl | 19.2 |  |  | inactive |  | 28.2 µM (active) | 15.8 µM (active) | 15.8 µM (active) |
| O=C(OCc1ccccc1)c1ccc(O)cc1 | -29.7 |  | inactive | inactive | inactive | 22.4 µM (active) |  |  |
| c1ccc(CCNc2nc(-c3ccccc3)cs2)cc1 | 29.5 |  | inactive | inactive |  | 39.8 µM (active) |  | 39.8 µM (active) |
| COc1ccc2cc3[n+](cc2c1OC)CCc1cc2c(cc1-3)OCO2 | 30.3 | inactive | inactive | inactive | inactive |  |  |  |
| CCN(CC)CCOc1ccc2c(c1)C(=O)c1cc(OCCN(CC)CC)ccc1-2 | 9 |  |  | inactive |  | 1.41 µM (active) | 1.41 µM (active) | 1.41 µM (active) |
| COc1ccc(CN(CCN(C)C)c2ccccn2)cc1 | 22.5 |  |  | inactive |  | 15.8 µM (active) | 15.8 µM (active) | 15.8 µM (active) |
| CC1=C(C(=O)O)N2C(=O)[C@@H](NC(=O)[C@H](N)C3=CCC=CC3)[C@H]2SC1 | -21.8 | inactive | inactive | inactive | inactive |  |  |  |
| COc1ccc2nc(NC(=O)Nc3ccccc3)sc2c1 | -33.8 |  |  | inactive |  | 22.4 µM (active) | 15.8 µM (active) | 15.8 µM (active) |
| CC(CNC1CCCCC1)OC(=O)c1ccccc1 (stereo not given) | 19.5 |  |  | inactive |  | 8.91 µM (active) | 8.91 µM (active) | 8.91 µM (active) |
| Fc1ccc(C(c2ccc(F)cc2)N2CCNCC2)cc1 | 28.7 |  |  | inactive |  | 10 µM (active) | 10 µM (active) | 10 µM (active) |
| CCCCN=C(N)N=C(N)N | 24.1 | inactive | inactive | inactive | inactive |  |  |  |
| CO/N=C(/C(=O)N[C@@H]1C(=O)N2C(C(=O)O)=C(Cn3nnc(C)n3)CS[C@H]12)c1csc(N)n1 | 14.5 | inactive | inactive | inactive | inactive |  |  |  |
| Clc1ccccc1C(c1ccccc1)(c1ccccc1)n1ccnc1 | 24.5 |  | inactive | inactive |  | 39.8 µM (active) |  | 39.8 µM (active) |
| C#C[C@]1(OC(C)=O)CC[C@H]2[C@@H]3CCC4=C/C(=N/O)CC[C@@H]4[C@H]3CC[C@@]21CC | -27.8 |  | inactive | inactive |  | 39.8 µM (active) |  | 39.8 µM (active) |
| CC(C)OC(=O)C(C(=O)OC(C)C)=C1SC=CS1 | -38.6 |  | inactive | inactive | inactive | 39.8 µM (active) |  |  |
| NC(=O)C(=O)N/N=C/c1ccc([N+](=O)[O-])o1 | 21.5 | inactive | inactive | inactive | inactive |  |  |  |
| OC(CCN1CCCCC1)(c1ccccc1)C1CC2C=CC1C2 (stereo not given) | -14.6 |  | inactive | inactive | inactive | 12.6 µM (active) |  |  |
| CC(C)(C)CC(C)(C)c1ccc(O)c(Cc2ccc(Cl)cc2Cl)c1 | 12.2 |  |  | inactive |  | 22.4 µM (active) | 14.1 µM (active) | 14.1 µM (active) |
| CC(C)C[C@@H](N)C(=O)O | 14.3 | inactive | inactive | inactive | inactive |  |  |  |
| Cc1ccc(Cl)c(OCC(O)CNC(C)(C)C)c1 (stereo not given) | -22.3 |  |  | inactive |  | 15.8 µM (active) | 28.2 µM (active) | 28.2 µM (active) |

From PubChem BioAssay (NCATS)
